The structures appear in SMILES notation. Where “and” joins values, the source holds several entries; their conditions need not be identical. Equal entries are not always repeated. Calls of active or inactive are those of the source. The calls were made as follows: active = hit-call score of the fitted dose curve at least 0.9, where 1 is the maximum; inactive = score below 0.9.

The nature of assay [1]: CEETOX_H295R_PROG: CeeTox H295R High-throughput Steroidogenesis Assay for Progesterone (PROG) (AID 2283442).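 As to AC50: human H295R adrenal cells primed with 10 µM forskolin before dosing; progesterone secreted into medium by H295R cells measured by HPLC-MS/MS.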 The note with it: actives raise or lower the signal. The method, boiled down: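 Steps: seed H295R cells and let them adhere overnight; prime 48 h with 10 uM forskolin; dose with compound in DMSO at 0.1% final for 48 h; extract medium steroids with MTBE; measure progesterone by LC-MS/MS. MTT viability was run in the same wells.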

Read-out in assay [2]: Tumor necrosis factor receptor superfamily member 6 (Homo sapiens) (UniProt P25445)
Description: LTEA_HepaRG_FAS: Life Technologies and Expression Analysis (LTEA) Assay for Fas cell surface death receptor (FAS) using HepaRG (AID 2283447). The conditions noted are these: mRNA level, 48 h; actives raise or lower the signal. The method in brief: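 Differentiated human HepaRG cells, pre-cultured 48 h, were exposed in duplicate for 48 h to 8-point half-log concentrations (top 100 uM, 0.5% DMSO) in serum-free induction medium; FAS mRNA measured by qRT-PCR, normalized to ACTB/GAPDH/POLR2A, bidirectional fit versus DMSO.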

Read-out in assay [3]: Fatty acid synthase (Homo sapiens) (UniProt P49327)
As to the kind of experiment: LTEA_HepaRG_FASN: Life Technologies and Expression Analysis (LTEA) Assay for Fatty Acid Synthase (FASN) using HepaRG (AID 2283448). The note with it: mRNA level, 48 h; actives raise or lower the signal. The method in brief:
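FASN expression changes, up or down relative to 0.5% DMSO, were measured by qRT-PCR in human HepaRG cells after 48 h treatment with chemicals at eight concentrations (half-log steps from 100 uM).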

Read-out in assay [4]: Cyclin Dependent Kinase Inhibitor 1A (CDKN1A), CDKN1A (gene 1026)
As to the kind of experiment: LTEA_HepaRG_CDKN1A: Life Technologies and Expression Analysis (LTEA) Assay for Cyclin Dependent Kinase Inhibitor 1A (CDKN1A) using HepaRG (AID 2283450). The conditions noted are these: mRNA level, 48 h; actives raise or lower the signal. The method, boiled down:
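Read-out is CDKN1A mRNA by TaqMan qRT-PCR, normalized to three housekeeping genes and fitted in both directions against the DMSO baseline. Human HepaRG cells were treated 48 h with test chemicals up to 100 uM in half-log steps, 0.5% DMSO.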

Read-out in assay [5]: Cyclin D1 (CCND1), CCND1 (gene 595)
As to the kind of experiment: LTEA_HepaRG_CCND1: Life Technologies and Expression Analysis (LTEA) Assay for Cyclin D1 (CCND1) using HepaRG (AID 2283451).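 As to AC50: TaqMan qRT-PCR transcript level normalised to ACTB GAPDH and POLR2A housekeeping genes.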 The conditions noted are these: mRNA level, 48 h; actives raise or lower the signal. The method, boiled down: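 HepaRG plated 48 h, medium switched to serum-free induction medium, chemicals added in duplicate (top 100 uM, half-log steps, 0.5% DMSO) for 48 h, cells lysed, RNA measured by TaqMan qRT-PCR.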

Read-out in assay [6]: catalase (CAT), CAT (gene 847)
Description: LTEA_HepaRG_CAT: Life Technologies and Expression Analysis (LTEA) Assay for catalase (CAT) using HepaRG (AID 2283452).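 As to AC50: TaqMan qRT-PCR signal normalized to ACTB GAPDH and POLR2A housekeeping genes.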 The note with it: mRNA level, 48 h; actives raise or lower the signal. The method in brief:
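Differentiated HepaRG cells in serum-free induction medium were dosed 48 h in duplicate, eight half-log concentrations from 100 uM in 0.5% DMSO. Transcript measured by TaqMan qRT-PCR, normalised to ACTB/GAPDH/POLR2A, fitted bidirectionally against DMSO.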

Read-out in assay [7]: flavin-containing dimethylaniline monooxygenases 3 (FMO3), FMO3 (gene 2328)
Description: LTEA_HepaRG_FMO3: Life Technologies and Expression Analysis (LTEA) Assay for flavin-containing dimethylaniline monooxygenases 3 (FMO3) using HepaRG (AID 2283453). The note with it: mRNA level, 48 h; actives raise or lower the signal. The method, boiled down: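 Differentiated HepaRG cells in serum-free induction medium, exposed 48 h in duplicate to 8 half-log concentrations up to 100 uM in 0.5% DMSO. FMO3 mRNA by qRT-PCR, normalized to ACTB, GAPDH, POLR2A; bidirectional fit vs DMSO.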

Read-out in assay [8]: Cytochrome P450 (CYP1A1), CYP1A1 (gene 1543)
As to the kind of experiment: LTEA_HepaRG_CYP1A1: Life Technologies and Expression Analysis (LTEA) Assay for Cytochrome P450 (CYP1A1) using HepaRG (AID 2283454). The conditions noted are these: mRNA level, 48 h; actives raise or lower the signal. The method, boiled down:
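HepaRG, 48 h post-plating switched to serum-free induction medium; 8-pt conc-response (top 100 uM, half-log, 0.5% DMSO), duplicates, 48 h. Lysis in RLT, TaqMan qRT-PCR for CYP1A1; gain or loss vs DMSO.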

Read-out in assay [9]: CFLAR gene, CFLAR (gene 8837)
As to the kind of experiment: LTEA_HepaRG_CFLAR: Life Technologies and Expression Analysis (LTEA) Assay for CFLAR gene using HepaRG (AID 2283455). The conditions noted are these: mRNA level, 48 h; actives raise or lower the signal. The method in brief:
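HepaRG cells were plated for 48 h, switched to serum-free induction medium, then exposed in duplicate for 48 h to 8 concentrations (top 100 uM, half-log steps, 0.5% DMSO). CFLAR mRNA was measured by qRT-PCR, normalized to ACTB, GAPDH and POLR2A.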

Read-out in assay [10]: Cyclin D2 (CCND2), CCND2 (gene 894)
Description: LTEA_HepaRG_CCND2: Life Technologies and Expression Analysis (LTEA) Assay for Cyclin D2 (CCND2) using HepaRG (AID 2283449).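 Also: CCND2 transcript measured by TaqMan qRT-PCR and normalised to three housekeeping genes.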 The note with it: mRNA level, 48 h; actives raise or lower the signal. The method in brief: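 Differentiated human HepaRG cells were exposed for 48 h in serum-free induction medium to eight half-log concentrations topping at 100 uM (0.5% DMSO vehicle). CCND2 mRNA was quantified by TaqMan qRT-PCR, normalised to ACTB, GAPDH and POLR2A, and fitted bidirectionally against DMSO.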

Chain of Fatty acid synthase (Homo sapiens) (P49327 whole entry, looked up): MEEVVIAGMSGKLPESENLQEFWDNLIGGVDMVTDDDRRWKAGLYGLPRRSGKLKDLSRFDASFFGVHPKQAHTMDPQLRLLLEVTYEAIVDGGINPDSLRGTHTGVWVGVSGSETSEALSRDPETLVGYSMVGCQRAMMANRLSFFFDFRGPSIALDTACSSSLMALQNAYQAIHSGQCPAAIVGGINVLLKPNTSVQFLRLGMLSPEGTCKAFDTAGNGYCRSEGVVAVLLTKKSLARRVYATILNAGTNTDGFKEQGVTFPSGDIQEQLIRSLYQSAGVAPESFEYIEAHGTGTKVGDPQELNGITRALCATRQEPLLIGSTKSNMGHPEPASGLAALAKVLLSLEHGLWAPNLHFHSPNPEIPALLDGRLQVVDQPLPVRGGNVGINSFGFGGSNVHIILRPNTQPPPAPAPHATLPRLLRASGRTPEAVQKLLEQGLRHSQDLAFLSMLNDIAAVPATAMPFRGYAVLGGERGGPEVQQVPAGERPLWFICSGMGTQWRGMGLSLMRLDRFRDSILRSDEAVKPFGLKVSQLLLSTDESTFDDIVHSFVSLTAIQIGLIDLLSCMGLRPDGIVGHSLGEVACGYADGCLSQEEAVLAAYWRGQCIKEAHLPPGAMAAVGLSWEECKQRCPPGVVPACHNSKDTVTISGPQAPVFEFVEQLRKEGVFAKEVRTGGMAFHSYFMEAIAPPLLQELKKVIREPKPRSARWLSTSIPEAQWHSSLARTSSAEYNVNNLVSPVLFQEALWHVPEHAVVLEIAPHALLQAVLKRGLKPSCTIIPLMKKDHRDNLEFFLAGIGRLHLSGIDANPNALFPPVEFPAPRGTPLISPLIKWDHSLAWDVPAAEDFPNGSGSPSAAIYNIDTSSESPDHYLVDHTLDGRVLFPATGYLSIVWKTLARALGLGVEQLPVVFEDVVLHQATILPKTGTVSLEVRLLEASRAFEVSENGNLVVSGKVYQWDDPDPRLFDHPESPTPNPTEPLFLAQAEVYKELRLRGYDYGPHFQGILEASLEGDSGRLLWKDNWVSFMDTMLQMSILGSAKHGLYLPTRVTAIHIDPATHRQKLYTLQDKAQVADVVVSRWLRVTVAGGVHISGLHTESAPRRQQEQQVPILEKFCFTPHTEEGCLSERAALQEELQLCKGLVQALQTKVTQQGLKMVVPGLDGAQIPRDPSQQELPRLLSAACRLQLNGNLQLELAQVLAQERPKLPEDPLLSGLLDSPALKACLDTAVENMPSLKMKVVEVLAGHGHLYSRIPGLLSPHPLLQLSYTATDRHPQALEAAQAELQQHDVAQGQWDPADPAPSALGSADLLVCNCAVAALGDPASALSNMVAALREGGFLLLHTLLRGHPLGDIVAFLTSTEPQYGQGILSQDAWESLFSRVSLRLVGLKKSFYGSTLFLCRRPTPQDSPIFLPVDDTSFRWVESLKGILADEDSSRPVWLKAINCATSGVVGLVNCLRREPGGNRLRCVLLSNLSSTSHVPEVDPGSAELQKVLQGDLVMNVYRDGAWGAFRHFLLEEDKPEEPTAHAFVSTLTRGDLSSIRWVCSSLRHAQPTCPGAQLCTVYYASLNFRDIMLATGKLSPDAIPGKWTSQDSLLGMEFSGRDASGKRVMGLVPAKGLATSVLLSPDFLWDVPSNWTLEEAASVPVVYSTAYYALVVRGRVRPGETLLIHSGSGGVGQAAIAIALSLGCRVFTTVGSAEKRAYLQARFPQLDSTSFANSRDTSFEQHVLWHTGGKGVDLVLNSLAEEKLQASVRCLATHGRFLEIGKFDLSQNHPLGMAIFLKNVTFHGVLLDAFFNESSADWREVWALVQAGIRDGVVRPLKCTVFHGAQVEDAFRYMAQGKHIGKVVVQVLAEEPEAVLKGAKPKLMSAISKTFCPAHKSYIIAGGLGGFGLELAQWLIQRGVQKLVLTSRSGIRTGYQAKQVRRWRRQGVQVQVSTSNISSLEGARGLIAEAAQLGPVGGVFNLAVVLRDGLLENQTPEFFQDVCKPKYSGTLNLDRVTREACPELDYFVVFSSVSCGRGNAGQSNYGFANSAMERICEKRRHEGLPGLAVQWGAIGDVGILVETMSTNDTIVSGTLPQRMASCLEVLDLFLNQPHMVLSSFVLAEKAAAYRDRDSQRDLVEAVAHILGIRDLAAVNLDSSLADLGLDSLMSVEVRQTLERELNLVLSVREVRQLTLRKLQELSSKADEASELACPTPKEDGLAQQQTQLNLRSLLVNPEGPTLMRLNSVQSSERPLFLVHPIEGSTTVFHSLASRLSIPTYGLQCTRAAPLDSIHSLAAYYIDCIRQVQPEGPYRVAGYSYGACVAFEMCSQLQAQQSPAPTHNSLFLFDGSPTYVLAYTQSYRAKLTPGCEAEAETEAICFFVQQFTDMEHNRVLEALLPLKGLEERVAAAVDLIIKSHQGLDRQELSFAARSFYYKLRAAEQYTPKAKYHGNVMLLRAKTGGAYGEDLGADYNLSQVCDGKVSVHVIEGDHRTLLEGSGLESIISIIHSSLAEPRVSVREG

As for `ClC1=C(Cl)[C@]2(Cl)[C@@H]3[C@H]4C[C@H]([C@@H]5O[C@H]45)[C@@H]3[C@@]1(Cl)C2(Cl)Cl`, the AC50 is 3 µM (active) in assay [1], 87.6 µM (active) in assay [3], 13.3 µM (active) in [6] and 50 µM (active) in assay [7]. The result in [2], in assay [4], in assay [5], in assay [8] and in assay [9] was inactive.
Take `COS(=O)(=O)OC`: the result in assay [2], in assay [3], in assay [10], in assay [4], in assay [5] and in [6] was inactive. Also, the result in assay [7] and in assay [9] was inactive. Besides, the AC50 in assay [8] was 25.5 µM (active).
Turning to `Cc1ccccc1CO[C@@H]1C[C@@]2(C(C)C)CC[C@]1(C)O2`, the call in [1], in assay [2], in assay [3], in assay [10], in [4] and in assay [5] was inactive. For the same compound, the outcome in assay [6], in assay [7] and in [9] was inactive. Moreover, in [8], the AC50 is 44.4 µM (active).
Regarding `CCC(C)(c1ccc(O)cc1)c1ccc(O)cc1`, the compound was classed as inactive in [2], in assay [10], in [4], in assay [5], in assay [6] and in [7]. Besides, the call in [8] was inactive. Moreover, the AC50 in [3] is 70.5 µM (active); in [9], 71.4 µM (active).
With `O=C(N[C@H]1CN2CCC1CC2)c1cc2ccoc2cn1`, the result in assay [2], in [3], in assay [10], in assay [4], in assay [5] and in [6] was inactive. Further, the compound was called inactive in assay [7] and in assay [9]. Further, the AC50 in [8] is 50 µM (active).
Take `Cc1cc(-c2ccc(N)c(C)c2)ccc1N`: the half-maximal activity concentration (AC50) in assay [1] was 2.96 µM (active) and 31.1 µM (active); in [3] it was 25.1 µM (active); in assay [7], 25.1 µM (active); in assay [8] it was 20.3 µM (active). For the same compound, the compound was classed as inactive in assay [2], in [10], in [4], in assay [5], in assay [6] and in [9].
For `Cc1ccc(O)c(C)c1`, the call in assay [1], in assay [2], in assay [3], in assay [10], in [4] and in assay [5] was inactive. Besides, the outcome in assay [6], in [7], in [8] and in assay [9] was inactive.
Turning to `Clc1ccc(C(c2ccccc2Cl)C(Cl)(Cl)Cl)cc1` (centres undefined), the outcome in [1], in assay [2], in [4], in [5] and in assay [9] was inactive. Moreover, the AC50 in assay [3] is 50 µM (active); in assay [6], 19.3 µM (active); in assay [7] it was 74.6 µM (active); in assay [8], 20 µM (active).
Turning to `Cc1cc2c3c(c1)C(c1ccccc1)=N[C@@H](NC(=O)c1ccncc1)C(=O)N3CC2`, the AC50 was 28.1 µM (active) in [1]; 50 µM (active) in assay [3]; 50 µM (active) in assay [4]; 81.8 µM (active) in [7]; 24.4 µM (active) in [8]. Moreover, the result in assay [2], in assay [10], in [5], in [6] and in assay [9] was inactive.
Take `CC#Cc1cc(C)nc(Nc2ccccc2)n1`: the compound was called inactive in [1], in assay [2], in [10], in assay [6] and in assay [9]. The AC50 in [3] is 1.83 µM (active); in assay [4], 80.1 µM (active); in [5], 13.3 µM (active); in [7] it was 21.8 µM (active); in assay [8] it was 13.8 µM (active).
For the compound `Cc1cccc(C)c1N`, the call in assay [1], in assay [2], in [3], in [10], in assay [4] and in assay [5] was inactive. Moreover, the result in assay [6], in [7] and in assay [9] was inactive. Moreover, the AC50 in assay [8] is 51.8 µM (active).
Regarding `N#Cc1ccc(N(CC(N)=O)CC(F)(F)F)cc1C(F)(F)F`, the result in assay [1], in [2], in assay [3], in [10], in [4] and in [5] was inactive. For the same compound, the compound was called inactive in assay [6], in assay [7] and in assay [9]. Further, the AC50 in [8] is 50 µM (active).
Turning to `c1cc2ccc3cccc4ccc(c1)c2c34`, the AC50 in assay [1] is 13.9 µM (active); in assay [10] it was 5 µM (active); in assay [8], 24.3 µM (active). Further, the compound was classed as inactive in [2], in [3], in [4], in assay [5], in assay [6] and in assay [7]. The compound was classed as inactive in assay [9].
Take `Cc1cc(O)ccc1Cl`: the compound was called inactive in [1], in [2], in [3], in [4], in assay [5] and in [6]. Also, the call in [7], in [8] and in assay [9] was inactive.
Turning to `C[C@]12CCC(=O)C=C1CC[C@@H]1[C@@H]2CC[C@@]2(C)[C@H]1CC[C@]2(C)O`, the outcome in [1], in assay [2], in assay [10], in [5], in assay [6] and in assay [8] was inactive. The compound was called inactive in assay [9]. The figures for the AC50 in assay [3], in assay [4] and in assay [7] were 66.1 µM (active), 79.9 µM (active) and 66 µM (active), respectively.

As a reminder, the AC50 is the midpoint of the concentration-response curve, whichever way the signal moves.

Source of the values: PubChem BioAssay (EPA / NIEHS).
